Source: PubChem BioAssay (NCI)
Several values for one entry are separate records, joined by “and”; a condition that tells them apart may be missing. Equal entries are not always repeated. This is part of a sample that, as a whole, favours compounds with a hit. Of some 79,000 tested, about 15% had one in any assay. Unmarked numbers belong to inactive results. Activity calls are given as the source filed them. No stated cut-off is given here; in the data, active means growth inhibition above about 70%; inactive means the rest.

How the values were obtained:
[1] = NCI Yeast Anticancer Drug Screen. Data for the rad50 strain (AID 155);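 further: 0% = growth of vehicle-only cultures of the same strain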; settings: S. cerevisiae rad50 strain growth inhibition; at 50.0 µM; stronger effect = higher value
Procedure, shortened: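 Genetically altered yeast (DNA repair pathway); compound treatment; growth inhibition vs vehicle ctrl.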

[2] = NCI Yeast Anticancer Drug Screen. Data for the mec2-1 strain (AID 157); settings: S. cerevisiae mec2-1 strain, at 50.0 µM, stronger effect = higher value
Procedure, shortened: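 Vehicle-treated cultures served as reference for growth inhibition of compound-exposed mec2-1 yeast.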

[3] = NCI Yeast Anticancer Drug Screen. Data for the sgs1 mgt1 strain (AID 161);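 further: 0% = growth of cultures given vehicle only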; settings: S. cerevisiae sgs1 mgt1 strain, at 50.0 µM, stronger effect = higher value
Procedure, shortened: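 Genetically altered yeast, compound exposure, growth inhibition relative to vehicle.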

[4] = NCI Yeast Anticancer Drug Screen. Data for the cln2 rad14 strain (AID 165);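 further: 0% = growth equal to vehicle treated cultures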; settings: S. cerevisiae cln2 rad14 strain, at 50.0 µM, stronger effect = higher value
Procedure, shortened: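 Each compound was tested on cln2 rad14 yeast. Inhibition of growth was calculated against vehicle-exposed controls.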

[5] = NCI Yeast Anticancer Drug Screen. Data for the bub3 strain (AID 167); settings: S. cerevisiae bub3 mutant strain, at 50.0 µM, stronger effect = higher value
Procedure, shortened: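 Yeast carrying a defined mutation is treated with each compound, and growth is compared with that of vehicle-exposed cells to give inhibition.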

[6] = NCI Yeast Anticancer Drug Screen. Data for the mlh1 rad18 strain (AID 175); settings: S. cerevisiae mlh1 rad18 strain growth inhibition; at 50.0 µM; stronger effect = higher value
Procedure, shortened: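 Vehicle-treated cultures served as the reference for growth inhibition in a yeast strain carrying DNA damage repair alterations exposed to each compound.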

Row | Structure (SMILES) | growth inhibition [1] | growth inhibition [2] | growth inhibition [3] | growth inhibition [4] | growth inhibition [5] | growth inhibition [6]
1 | CCCCCCCC[As](=O)(O)CCCCCCCC | -2.95% | -0.3% | 20.9% | -6.85% | -0.7% | -10.2%
2 | CC(C)c1ccc(-n2c(=S)[nH]c3ccccc3c2=O)cc1 | -16.3% | -7% | -13.8% | -25% | -5.7% | 13.8%
3 | CC(C)(CBr)COP1(=O)NCC(C)(C)CO1 (stereo not given) | 13.7% | -3.7% | 3.85% | 20.4% | 4.2% | 10.8%
4 | CC1CCC2C(C)C3C(CC4C5CC=C6CC(OC7OC(CO)C(O)C(OC8OC(CO)C(O)C(O)C8O)C7OC7OC(C)C(O)C(O)C7O)CCC6(C)C5CCC43C)N2C1 (stereo not given) | -3.25% and 9.1% | 11.8% and -8.5% | -5.75% and 10.2% | -6.3% and -9.3% | -1.65% and 1.95% | 36.5% and 15.3%
5 | CCCO[As](=O)(OCCC)OCCC | 5.55% | 6.95% | 5.8% | 11.8% | 24.1% | -9.1%
6 | CNC(=O)Oc1cccc(N=CN(C)C)c1 | 7.65% | 1.05% | 0% | 9.9% | -20.4% | 16.7%
7 | COC(=O)CNP(=O)(NCC(=O)OC)N(CCCl)CCCl | -8.2% | -14.8% | -18.6% | 5.2% | -1.65% | 5.7%
8 | CCOC(=O)c1cc(N(CCCl)CCCl)ccc1OC(=O)CC | 3.95% | -6.9% | 19.7% | -32.2% | 5.85% | 30.1%
9 | C[N+](C)=c1nc(N2CCc3ccccc3C2)ss1 | 27% | 37% | 26.4% | -19.4% | 12.1% | 47.7%
10 | CC(=O)OC1CC(OC2C(O)CC(OC3C(O)CC(OC4CCC5(C)C(CCC6C5CCC5(C)C(C7=CC(=O)OC7)C(O)CC65O)C4)OC3C)OC2C)OC(C)C1OC1OC(CO)C(O)C(O)C1O (stereo not given) | 18.1% | 8.8% | -12.8% | 8.1% | 21.8% | 10.8%
11 | CCN(CC)CCc1ccccn1 | -13.4% | -15.5% | -7% | -8.8% | -14.4% | 5.5%
12 | CCC(C)Sc1ccccc1OC(=O)NC (stereo not given) | -10.4% | 7.05% | 0.5% | -16.6% | 9.85% | 24.1%
13 | Cc1cccc(C)c1N | 10.3% | 2.4% | -9.65% | -36.5% | 1.7% | 16.8%
14 | O=C(O)CN1C(=O)CN=C(c2ccccn2)c2cc(Cl)ccc21 | -5.45% | -8.6% | -23.8% | -50.6% | -15.3% | -17%
15 | OCCCCO | -5.9% | -1.7% | -12% | -10.4% | -12.1% | 1.35%
16 | C/C(=C\C(C)C)C1(C)C(=O)NC(=O)NC1=O | 8.85% | 11.4% | -6.3% | 4.95% | 4.4% | -19.3%
17 | CCCCC(CC)C(O)P(=O)(OCC)OCC (stereo not given) | -0.55% | 19% | -2.3% | -21.9% | 23.7% | 9.9%
18 | CCC(CC)CNC(=O)C(C)Br (stereo not given) | 2.05% | 1.85% | -1.95% | 3.05% | 7.2% | -3.65%
19 | CN1CCC(C(O)(c2ccccc2)c2ccccc2)CC1 | -1.95% | -11.3% | 12.3% | -39.1% | -6.45% | -25.4%
20 | [CH3][Pb]([CH3])([CH3])[O]C(=O)c1ccc([N+](=O)[O-])cc1 | 28.7% | -41% | 25.1% | 8.8% | 1.15% | 42.2%

Row | Structure (SMILES) | growth inhibition [1] | growth inhibition [2] | growth inhibition [3] | growth inhibition [4] | growth inhibition [5] | growth inhibition [6]
21 | CC1(C)SC2C(NC(=O)COc3ccccc3)C(=O)N2C1C(=O)O (stereo not given) (tested in a mixture with another compound) | -3.75% | 8.1% | 2.3% | -24.4% | -2.15% | 10%
22 | O=C1NC2(CCCCC2)C(=O)N1CCCCCN(CCCl)CCCl | 22.8% | 18.4% | 2.1% | -25.4% | -9.75% | -0.3%
23 | O=S(=O)(c1ccccc1)N1C2CCCC21 (stereo not given) | 14.1% | 2.55% | 7.05% | -2.75% | 7.5% | -21.5%
24 | NC(N)=NCCCCCCCCCCN=C(N)N | 0.45% | -20.2% | -6.05% | 8.4% | -2.35% | -10.3%
25 | O=S1(N2CC2)=NP(N2CC2)(N2CC2)=NP(N2CC2)(N2CC2)=N1 (stereo not given) | -20.9% | -22.5% | -16.8% | 11.2% | -33% | -67.1%
26 | CCOP(=O)(OCC)/C(C#N)=C/c1ncc[nH]1 | -36.6% | -23.9% | -48% | 19.7% | 26.2% | -55.4%
27 | C[CH2][Sn]1([CH2]C)[O]C(=O)[O][Sn]([CH2]C)([CH2]C)[O]1 | -30.1% | 0.95% | -30.2% | -5.05% | -6.05% | -53.3%
28 | CC[As](CC)SC(CC[C@@H](C)C1CC[C@@]2(C)C3=C(CC[C@]12C)[C@@]1(C)CC[C@H](O)C(C)(C)[C@@H]1CC3)C(C)C (stereo not given in full) | 3.95% | 17.6% | -8.15% | -21.1% | -1.55% | -25.6%
29 | CCCCCCCCCCCCCCCCOc1ccc(S(=O)(=O)F)cc1C(=O)Nc1ccc(S(=O)(=O)Nc2cccc3ccccc23)cc1 | 3.3% | 1.9% | -2.75% | -3.05% | -0.3% | 5.35%
30 | CCOC(OCC)c1ccc(N(C)C)cc1.[C-]#[O+].[C-]#[O+].[C-]#[O+].[Cr] | -8.25% | -30.2% | 37.8% | -4.5% | -8.3% | 4.6%
31 | CC(C)(C)C[C](C)(c1ccccc1)[Sn]([CH3])([CH3])[CH3] (stereo not given) | -14.2% | 4.9% | 8.4% | 6.9% | 1.2% | 7%
32 | CCN(CCCl)c1cc(C(=O)NCCCN(C)CCCNC(=O)c2cc(N(CC)CCCl)c([N+](=O)[O-])cc2[N+](=O)[O-])c([N+](=O)[O-])cc1[N+](=O)[O-] | -4.75% | -2.9% | -17% | -4.05% | -2.2% | -9%
33 | O=c1cccc2n1CC1CNC[C@H]2C1 | 16.6% | 9.5% | 5.8% | 7.75% | 12.6% | -4.85%
34 | COc1ccc([N+](=O)[O-])cc1N=Cc1ccc(N(CCCl)CCCl)cc1C | 43% | 13.3% | 52.2% | 18.6% | 3.5% | 17.1%
35 | Clc1ccc([As](c2ccc(Cl)cc2)c2ccc(Cl)cc2)cc1 | 77.5% (active) | 48.1% | 74.3% (active) | 13.7% | 30.5% | 48.4%
36 | c1ccc(CN2C3CCCC2CC(c2ccccc2)C3)cc1 (stereo not given) | 79.8% (active) | 63.9% | 80.3% (active) | 71.8% (active) | 65.7% | 85.5% (active)
37 | CC(C)CCON=C(N)N | -23.8% | -2.25% | -13.7% | -40% | -5.6% | 2.55%
38 | NNC(=O)NC(=O)NN | 1.25% | 5.4% | 4.6% | -8.95% | -0.15% | 9.6%
39 | O=C(Oc1ccc(S(=O)(=O)F)cc1Cl)c1ccc([N+](=O)[O-])cc1 | 92.5% (active) | 68% | 94.7% (active) | 92.8% (active) | 60% | 93.7% (active)
40 | NC(C(=O)[O-])C(=O)[O-].NC1CCCCC1N.[Pt+4] | 7.35% | -5.95% | 5.75% | -31.6% | -17.9% | -3.2%
